Measurements reported in PubChem BioAssay (NCI).
This is part of a sample that, as a whole, favours compounds with a hit. Of some 83,000 tested, about 20% had one in any assay.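 For each line, cells grew in 96-well plates with the test compound present at a single concentration for 48 hours.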 The source made the active and inactive calls. Rule for the calls: active = growth percent below 10; inactive = the rest.

How the values were obtained:
Assay in all cases: NCI-60 one-dose screen, 48 h (100 = growth as untreated, 0 = no growth, -100 = all killed)
Conditions in all cases: 10 µM unless noted
DU-145 prostate = test system: DU-145 prostate
K-562 leukemia = test system: K-562 leukemia
MALME-3M melanoma = test system: MALME-3M melanoma
MDA-MB-231 breast = test system: MDA-MB-231 breast
RXF 393 renal = test system: RXF 393 renal
SF-268 CNS = test system: SF-268 CNS
SF-295 CNS = test system: SF-295 CNS
UACC-257 melanoma = test system: UACC-257 melanoma
M14 melanoma = test system: M14 melanoma
HCT-15 colon = test system: HCT-15 colon
HT29 colon = test system: HT29 colon
SNB-75 CNS = test system: SNB-75 CNS
SNB-19 CNS = test system: SNB-19 CNS
U251 CNS = test system: U251 CNS
PC-3 prostate = test system: PC-3 prostate
SK-MEL-5 melanoma = test system: SK-MEL-5 melanoma
UACC-62 melanoma = test system: UACC-62 melanoma
LOX IMVI melanoma = test system: LOX IMVI melanoma
SK-MEL-28 melanoma = test system: SK-MEL-28 melanoma

Measured: growth

O=C(CO[N+](=O)[O-])Nc1ccc(C(=O)/C=C/c2ccc3c(c2)OCO3)cc1
inactive: DU-145 prostate 96.7% | K-562 leukemia 59.1% | MALME-3M melanoma 116% | MDA-MB-231 breast 87.4% | RXF 393 renal 107% | SF-268 CNS 82.4% | SF-295 CNS 74.6% | UACC-257 melanoma 92.9% | M14 melanoma 81.8% | HCT-15 colon 76.7% | HT29 colon 30.1% | SNB-75 CNS 86.3% | SNB-19 CNS 104% | U251 CNS 57.3% | PC-3 prostate 61.4% | SK-MEL-5 melanoma 90.8% | UACC-62 melanoma 96% | LOX IMVI melanoma 21.5% | SK-MEL-28 melanoma 104%

CCOC(=O)/C=C/c1ccc(C(=O)OCC)[nH]1
active: SK-MEL-5 melanoma 8.89%
inactive: DU-145 prostate 73.4% | K-562 leukemia 19.4% | MALME-3M melanoma 73.1% | MDA-MB-231 breast 58.8% | RXF 393 renal 87.3% | SF-268 CNS 69.2% | SF-295 CNS 63% | UACC-257 melanoma 68.1% | M14 melanoma 47.6% | HCT-15 colon 24.3% | HT29 colon 15% | SNB-75 CNS 70.1% | SNB-19 CNS 87.7% | U251 CNS 39.9% | PC-3 prostate 83.5% | UACC-62 melanoma 51% | LOX IMVI melanoma 52.7% | SK-MEL-28 melanoma 83.8%

C=C1CCC2C3(C)COC(c4cccc(Cl)c4)OC3CCC2(C)C1/C=C/C1=CCOC1=O (stereo not given)
inactive: DU-145 prostate 79.1% | K-562 leukemia 24.3% | MALME-3M melanoma 84.6% | MDA-MB-231 breast 80.1% | RXF 393 renal 80.9% | SF-268 CNS 83.7% | SF-295 CNS 45.7% | UACC-257 melanoma 57.4% | M14 melanoma 83.6% | HCT-15 colon 59.1% | HT29 colon 56.9% | SNB-75 CNS 86.5% | SNB-19 CNS 77.3% | U251 CNS 69.4% | PC-3 prostate 44.2% | SK-MEL-5 melanoma 35% | UACC-62 melanoma 62.6% | LOX IMVI melanoma 52.1% | SK-MEL-28 melanoma 78.8%

CC(=O)C1=C(O)C=C2Oc3c(C(=O)/C=C/c4cc(Cl)cc(Cl)c4)c(O)c(C)c(O)c3[C@]2(C)C1=O
active: DU-145 prostate -3.76% | K-562 leukemia -16.2% | MALME-3M melanoma -62.4% | MDA-MB-231 breast -30.9% | RXF 393 renal -40.4% | SF-268 CNS -21.4% | SF-295 CNS -18.7% | UACC-257 melanoma -19.6% | M14 melanoma -32.8% | HCT-15 colon -35.5% | HT29 colon -23.5% | SNB-75 CNS -39.9% | SNB-19 CNS -24.4% | U251 CNS -29.9% | PC-3 prostate -21.1% | SK-MEL-5 melanoma -89.2% | UACC-62 melanoma -71.2% | LOX IMVI melanoma -54% | SK-MEL-28 melanoma -36.1%

CC(=O)C1=C(O)C=C2Oc3c(C(=O)/C=C/c4c(Cl)cccc4Cl)c(O)c(C)c(O)c3[C@]2(C)C1=O
active: DU-145 prostate 6.3% | K-562 leukemia -26.7% | MALME-3M melanoma -67.7% | MDA-MB-231 breast -63.4% | RXF 393 renal -48.9% | SF-268 CNS -20.4% | SF-295 CNS -37% | UACC-257 melanoma -37% | M14 melanoma -10.9% | HCT-15 colon -50.4% | HT29 colon -18.5% | SNB-75 CNS -22.3% | SNB-19 CNS -23.7% | U251 CNS -33% | PC-3 prostate -3.69% | SK-MEL-5 melanoma -86.3% | UACC-62 melanoma -69.7% | LOX IMVI melanoma -51.9% | SK-MEL-28 melanoma -60.1%

CC(C)Oc1nc2c(c(=O)n(C)c(=O)n2C)n1C
inactive: DU-145 prostate 105% | K-562 leukemia 95% | MALME-3M melanoma 107% | MDA-MB-231 breast 103% | RXF 393 renal 116% | SF-268 CNS 100% | SF-295 CNS 101% | UACC-257 melanoma 88% | M14 melanoma 107% | HCT-15 colon 106% | HT29 colon 96.6% | SNB-75 CNS 88% | SNB-19 CNS 96.4% | U251 CNS 99.7% | PC-3 prostate 90.7% | SK-MEL-5 melanoma 104% | UACC-62 melanoma 96.5% | LOX IMVI melanoma 98.9% | SK-MEL-28 melanoma 105%

O=C1CC(c2nc3ccccc3[nH]2)CN1C1CCCCC1 (stereo not given)
inactive: DU-145 prostate 110% | K-562 leukemia 102% | MALME-3M melanoma 103% | MDA-MB-231 breast 102% | RXF 393 renal 111% | SF-268 CNS 101% | SF-295 CNS 97.3% | UACC-257 melanoma 101% | M14 melanoma 104% | HCT-15 colon 105% | HT29 colon 102% | SNB-75 CNS 90.1% | SNB-19 CNS 110% | U251 CNS 99.7% | PC-3 prostate 93.3% | SK-MEL-5 melanoma 101% | UACC-62 melanoma 104% | LOX IMVI melanoma 93.9% | SK-MEL-28 melanoma 112%

CN1CCOCCOCCOc2ccccc2NC(=O)c2nc(cnc2N)-c2ccc(cc2)S1(=O)=O
inactive: DU-145 prostate 31.1% | K-562 leukemia 15.9% | MALME-3M melanoma 55.7% | MDA-MB-231 breast 66.3% | RXF 393 renal 29.9% | SF-268 CNS 63.3% | SF-295 CNS 57.7% | M14 melanoma 26.9% | SNB-75 CNS 52.1% | SNB-19 CNS 82.5% | U251 CNS 54.6% | PC-3 prostate 53.5% | SK-MEL-5 melanoma 60.5% | UACC-62 melanoma 54.3% | LOX IMVI melanoma 30.1% | SK-MEL-28 melanoma 58.6%
active: UACC-257 melanoma -34.6% | HCT-15 colon 1.6% | HT29 colon 9.23%

CCC(c1ccccc1)C(CC)c1ccc(O)c(O)c1 (stereo not given)
inactive: DU-145 prostate 100% | K-562 leukemia 87% | MALME-3M melanoma 114% | MDA-MB-231 breast 109% | RXF 393 renal 106% | SF-268 CNS 92.1% | SF-295 CNS 106% | UACC-257 melanoma 97.3% | M14 melanoma 96.9% | HCT-15 colon 91.2% | HT29 colon 104% | SNB-75 CNS 86.4% | SNB-19 CNS 116% | U251 CNS 96.6% | PC-3 prostate 92.7% | SK-MEL-5 melanoma 88.3% | UACC-62 melanoma 81.5% | LOX IMVI melanoma 87.9% | SK-MEL-28 melanoma 95.4%

O=C(/C=C/c1cc2ccccc2[nH]c1=O)/C=C/c1cc2ccccc2[nH]c1=O
inactive: DU-145 prostate 10.1% | HCT-15 colon 48.2% | SNB-75 CNS 19.5% | SNB-19 CNS 44.5% | UACC-62 melanoma 13.5% | SK-MEL-28 melanoma 37.9%
active: K-562 leukemia 1.78% | MALME-3M melanoma -24.8% | MDA-MB-231 breast -6.36% | RXF 393 renal -91.8% | SF-268 CNS -36% | SF-295 CNS 4.04% | UACC-257 melanoma -31.9% | M14 melanoma -45.4% | HT29 colon -39.2% | U251 CNS -9.57% | PC-3 prostate 9.61% | SK-MEL-5 melanoma -22.8% | LOX IMVI melanoma -65.4%

O=C(O)c1c([N+](=O)[O-])cnc2ccccc12
inactive: DU-145 prostate 116% | K-562 leukemia 112% | MALME-3M melanoma 88.4% | MDA-MB-231 breast 107% | RXF 393 renal 110% | SF-268 CNS 104% | SF-295 CNS 102% | UACC-257 melanoma 97.1% | M14 melanoma 93.5% | HCT-15 colon 109% | HT29 colon 107% | SNB-75 CNS 88.4% | SNB-19 CNS 91% | U251 CNS 106% | PC-3 prostate 104% | SK-MEL-5 melanoma 97.4% | UACC-62 melanoma 99.4% | LOX IMVI melanoma 97.6% | SK-MEL-28 melanoma 125%

CNCCCn1c2c(c3ccc([N+](=O)[O-])cc3c1=O)C(=O)c1cc(OC)cnc1-2
active: DU-145 prostate 0.657% | K-562 leukemia -28.9% | MALME-3M melanoma -69.2% | MDA-MB-231 breast -51.9% | RXF 393 renal -90.5% | SF-268 CNS 0.163% | SF-295 CNS -13.2% | UACC-257 melanoma -23.1% | M14 melanoma -13.1% | HCT-15 colon -27.5% | HT29 colon -19.2% | SNB-75 CNS -26.5% | SNB-19 CNS 2.67% | U251 CNS -61.1% | PC-3 prostate 2.02% | SK-MEL-5 melanoma -98.8% | UACC-62 melanoma -77.1% | LOX IMVI melanoma -89% | SK-MEL-28 melanoma -67%

NC1=CC(=O)C(=O)c2ccccc21
inactive: DU-145 prostate 102% | K-562 leukemia 71% | MALME-3M melanoma 45.7% | MDA-MB-231 breast 77.5% | RXF 393 renal 100% | SF-268 CNS 93.3% | SF-295 CNS 80.7% | UACC-257 melanoma 51.5% | M14 melanoma 68.1% | HCT-15 colon 92.1% | HT29 colon 106% | SNB-75 CNS 113% | SNB-19 CNS 93.2% | U251 CNS 88% | PC-3 prostate 91.1% | SK-MEL-5 melanoma 77.5% | UACC-62 melanoma 39.4% | SK-MEL-28 melanoma 75.2%
active: LOX IMVI melanoma 7.65%

Oc1c(Cl)cc(Cl)cc1CNc1nccnn1
inactive: DU-145 prostate 101% | K-562 leukemia 125% | MALME-3M melanoma 93.9% | MDA-MB-231 breast 104% | RXF 393 renal 108% | SF-268 CNS 96.6% | SF-295 CNS 101% | UACC-257 melanoma 105% | M14 melanoma 91.9% | HCT-15 colon 101% | HT29 colon 105% | SNB-75 CNS 78.1% | SNB-19 CNS 95.8% | U251 CNS 102% | PC-3 prostate 94.8% | SK-MEL-5 melanoma 102% | UACC-62 melanoma 93.9% | LOX IMVI melanoma 99.4% | SK-MEL-28 melanoma 106%

Cc1ccccc1CCO
inactive: DU-145 prostate 111% | K-562 leukemia 114% | MALME-3M melanoma 92.5% | MDA-MB-231 breast 110% | RXF 393 renal 104% | SF-268 CNS 101% | SF-295 CNS 99.6% | UACC-257 melanoma 89.4% | M14 melanoma 98.3% | HCT-15 colon 99.8% | HT29 colon 76.4% | SNB-75 CNS 102% | SNB-19 CNS 108% | U251 CNS 98.6% | PC-3 prostate 97.6% | SK-MEL-5 melanoma 102% | UACC-62 melanoma 108% | LOX IMVI melanoma 103% | SK-MEL-28 melanoma 99.9%
